Laboratory results published in PubChem BioAssay (NCATS).
Inconclusive results are not listed. Where a call stands in place of a potency, no number is given. Values without a mark were called inactive. Active and inactive are the calls of the source. Calls come from the whole dose curve; as a rule, active = well fitted curve in the direction sought with a large enough effect; inconclusive = small, poorly fitted or top-dose-only effect, or another doubt; inactive = no such curve, though single readings can be large; an effect the other way counts as inactive or inconclusive.

Columns and labels:
[1] = system: MCC-13; assay: qHTS assay to identify novel small-molecules to repurpose for Merkel cell carcinoma treatment (AID 1296009); details: MCC and control cell lines, CellTiter-Glo viability, 72 h; series mostly up to 46 µM; note: nearly all actives have a fitted effect of over 60% in size
How it was run: (§1)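 CellTiter-Glo luminescence after 72 hr compound exposure at 37 degree celsius gave cell viability. Libraries NPC and MIPE were run as 8- and 11-point dose responses; RLUs normalized to DMSO (negative) and no-cell (cytotoxicity) controls.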

[2] = system: MCC-26; assay: as above; details: MCC and control cell lines, CellTiter-Glo viability, 72 h; series mostly up to 46 µM
How it was run: as §1

[3] = system: C33A; assay: Primary qHTS to identify gynecologic anti-cancer compounds using libraries of approved drugs and bioactive compounds (AID 1345084); details: Gynecologic cancer cell panel viability, ATPlite luminescence, 48 h; series mostly up to 57.5 µM; note: nearly all actives have a fitted effect of over 55% in size
How it was run: (§2)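 Luminescence from the ATPlite ATP-monitoring reagent indicates viable cell number; lower signal means cytotoxicity. Cells received compound 16 h after seeding and were exposed for 48 h across five concentrations.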

[4] = system: CAOV3; assay: as above; details: Gynecologic cancer cell panel viability, ATPlite luminescence, 48 h; series mostly up to 57.5 µM
How it was run: as §2

[5] = system: Es-2; assay: as above; details: Gynecologic cancer cell panel viability, ATPlite luminescence, 48 h; series mostly up to 57.5 µM
How it was run: as §2

[6] = system: HeLa; assay: as above; details: Gynecologic cancer cell panel viability, ATPlite luminescence, 48 h; series mostly up to 57.5 µM
How it was run: as §2

[7] = system: JEG-3; assay: as above; details: Gynecologic cancer cell panel viability, ATPlite luminescence, 48 h; series mostly up to 57.5 µM
How it was run: as §2

[8] = system: MKL-1; assay: qHTS assay to identify novel small-molecules to repurpose for Merkel cell carcinoma treatment (AID 1296009); details: MCC and control cell lines, CellTiter-Glo viability, 72 h; series mostly up to 46 µM; note: nearly all actives have a fitted effect of over 60% in size
How it was run: as §1

[9] = system: MKL-2; assay: as above; details: MCC and control cell lines, CellTiter-Glo viability, 72 h; series mostly up to 46 µM
How it was run: as §1

[10] = system: CASKI; assay: Primary qHTS to identify gynecologic anti-cancer compounds using libraries of approved drugs and bioactive compounds (AID 1345084); details: Gynecologic cancer cell panel viability, ATPlite luminescence, 48 h; series mostly up to 57.5 µM; note: nearly all actives have a fitted effect of over 55% in size
How it was run: as §2

[11] = system: Hek293T; assay: as above; details: Gynecologic cancer cell panel viability, ATPlite luminescence, 48 h, control line for the selectivity index; series mostly up to 57.5 µM
How it was run: as §2

[12] = system: CRL-7250; assay: qHTS assay to identify novel small-molecules to repurpose for Merkel cell carcinoma treatment (AID 1296009); details: MCC and control cell lines, CellTiter-Glo viability, 72 h; note: nearly all actives have a fitted effect of over 60% in size
How it was run: as §1

[13] = system: OV90; assay: Primary qHTS to identify gynecologic anti-cancer compounds using libraries of approved drugs and bioactive compounds (AID 1345084); details: Gynecologic cancer cell panel viability, ATPlite luminescence, 48 h; series mostly up to 57.5 µM; note: nearly all actives have a fitted effect of over 55% in size
How it was run: as §2

[14] = at 44.8 µM (top of the series) unless noted
Potency is the fitted concentration of half-maximal effect.

Compound: C[C@]12CCC(=O)C=C1CC[C@@H]1[C@H]3CC[C@](C)(O)[C@@]3(C)CC[C@@H]12
- outcome [1]: inactive
- Potency [2]: inactive
- Potency [3]: inactive
- outcome [4]: inactive
- Potency [5]: inactive
- Potency [6]: 31.6 µM (active)
- outcome [7]: inactive

Compound: O=c1c(C2CC(c3ccc(-c4ccc(Br)cc4)cc3)Cc3ccccc32)c(O)sc2ccccc12 (stereo not given)
- outcome [1]: inactive
- Potency [2]: inactive
- Potency [8]: inactive
- Potency [9]: inactive
- Potency [3]: inactive
- outcome [4]: inactive
- outcome [10]: inactive
- Potency [5]: inactive
- outcome [11]: inactive

Compound: NC(=O)NC1N=C([O][Al])NC1=O (stereo not given)
- outcome [12, 14]: inactive

Compound: Cc1cc(O)c2c(O)c3c(O)cccc3cc2c1
- outcome [12, 14]: inactive

Compound: CC(=O)NC[C@H]1CN(c2ccc(N3CCOCC3)c(F)c2)C(=O)O1
- outcome [12, 14]: inactive

Compound: c1ccc2sc(SN3CCOCC3)nc2c1
- outcome [12, 14]: inactive

Compound: O=C1O[C@H](CO)[C@@H](O)[C@H](O)[C@H]1O
- outcome [12, 14]: inactive

Compound: NS(=O)(=O)c1cc(C(=O)NN2C[C@H]3[C@H]4CCC(C4)[C@H]3C2)ccc1Cl
- outcome [12, 14]: inactive

Compound: O=C(Oc1ccccc1)c1ccccc1O
- outcome [12, 14]: inactive

Compound: C[C@@H](N)[C@@H](O)c1ccccc1
- Potency [3]: inactive
- outcome [4]: inactive
- outcome [10]: inactive
- Potency [5]: inactive
- Potency [6]: inactive
- outcome [11]: inactive
- outcome [7]: inactive
- Potency [13]: inactive

Compound: Nc1ccc(S(=O)(=O)Nc2ccnn2-c2ccccc2)cc1
- outcome ([12]; at 17.4 µM (top of the series)): inactive
- outcome ([12]; at 44.8 µM (top of the series)): inactive

Compound: Cc1ccc2ccc(Cl)cc2n1
- outcome [12, 14]: inactive

Compound: CO/N=C(/C(=O)N[C@@H]1C(=O)N2C(C(=O)OCOC(=O)C(C)(C)C)=C(C)CS[C@H]12)c1csc(N)n1
- outcome [12, 14]: inactive

Compound: C[C@]12CC[C@H]3[C@@H](CC[C@@]45O[C@H]4C(O)=C(C#N)C[C@]35C)[C@H]1CC[C@H]2O
- Potency [3]: inactive
- outcome [4]: inactive
- outcome [10]: inactive
- Potency [5]: inactive
- Potency [6]: inactive
- outcome [11]: inactive
- outcome [7]: inactive
- Potency [13]: inactive

Compound: O=c1cc[nH]c(=O)[nH]1
- outcome [12, 14]: inactive

Compound: Cc1cc(CCCOc2c(C)cc(-c3noc(C(F)(F)F)n3)cc2C)on1
- outcome [12, 14]: inactive

Compound: CC(C)(C)c1ccc(O)cc1
- Potency [3]: inactive
- outcome [4]: inactive
- outcome [10]: inactive
- Potency [5]: inactive
- Potency [6]: inactive
- outcome [11]: inactive
- outcome [7]: inactive
- Potency [13]: inactive

Compound: O=C(O)Cc1cccc2ccccc12
- outcome ([12]; at 44.8 µM (top of the series)): inactive
- outcome ([12]; at 92 µM (top of the series)): inactive

Compound: CS(=O)(=O)c1ccc([C@@H](O)[C@@H](CO)NC(=O)C(Cl)Cl)cc1
- outcome [12, 14]: inactive

Compound: O=C1OC(CCN2CCCCC2)OC1(c1ccccc1)c1ccccc1 (stereo not given)
- Potency [2]: inactive
- Potency [8]: 21.1 µM (active)
- Potency [9]: 6.68 µM (active)
- Potency [3]: inactive
- outcome [4]: inactive
- outcome [10]: inactive
- Potency [5]: inactive
- Potency [6]: inactive
- outcome [11]: inactive
- outcome [7]: inactive
- Potency [13]: inactive

Compound: CCN1CCCC1CNC(=O)c1cc(S(=O)(=O)CC)c(N)cc1OC (stereo not given)
- outcome [12, 14]: inactive

Compound: C[N+]1(C)[C@@H]2CC(OC(=O)[C@H](CO)c3ccccc3)C[C@H]1[C@@H]1O[C@@H]12 (stereo not given in full)
- outcome [12, 14]: inactive

Compound: CN=C(NC#N)NCCSCc1nc[nH]c1C
- outcome [12, 14]: inactive

Compound: CC1COc2c(N3CCN(C)CC3)c(F)cc3c(=O)c(C(=O)O)cn1c23 (stereo not given)
- outcome [12, 14]: inactive

Compound: CN(C)C(=O)COC(=O)Cc1ccc(OC(=O)c2ccc(N=C(N)N)cc2)cc1
- outcome [12, 14]: inactive

Compound: CC(C)(C)NCC(O)COc1ccc(NC(=O)NC2CCCCC2)cc1 (stereo not given)
- outcome [12, 14]: inactive

Compound: COc1ccc2c(c1)c(CC(=O)OC/C=C(\C)CC/C=C(\C)CCC=C(C)C)c(C)n2C(=O)c1ccc(Cl)cc1
- outcome [12, 14]: inactive

Compound: C[C@H](NC(CCc1ccccc1)C(=O)O)C(=O)N1CCC[C@H]1C(=O)O (stereo not given in full)
- outcome [12, 14]: inactive

Compound: CNNCc1ccc(C(=O)NC(C)C)cc1
- outcome [12, 14]: inactive

Compound: Cc1cc2nc3c(=O)[nH]c(=O)nc-3n(C[C@H](O)[C@H](O)[C@H](O)CO)c2cc1C
- outcome [12, 14]: inactive [at 17.4 µM]

Compound: CC(C)(Oc1ccc(Cl)cc1)C(=O)O
- outcome [12, 14]: inactive

Compound: CC(C(=O)O)c1ccc2c(c1)CC(=O)c1ccccc1S2 (stereo not given)
- outcome [12, 14]: inactive

Compound: CC(C(=O)O)c1ccc2c(c1)[nH]c1ccc(Cl)cc12 (stereo not given)
- outcome [12, 14]: inactive
